Screens (PubChem)
This is a sample that favours compounds with a hit; in the whole collection about 4% have one here.
UGM FP inh = Mtb UDP-galactopyranose mutase inhibition; AID 504406; 0.06% of 320,000 active; P9WIQ1; purified UGM, fluorescence polarization probe displacement; inhibition, % at 10 µM; in the data active means inhibition above about 10%, passing the limit was not always enough
Rv3671c inh = inhibitors of M. tuberculosis serine protease Rv3671c | inhibition, % at 5.96 µM | 0.048% of 320,000 active | AID 2606; in the data active means inhibition above about 38%;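 further: extracellular domain of Rv3671c used as enzyme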
FBA Mtb inh = Mtb fructose-bisphosphate aldolase inhibition; P9WQA3; purified M. tuberculosis FBA, fluorescence read-out; inhibition, % at 1 µM; 2.3% of 360,000 active; in the data active means inhibition above about 27%
Target sequence (P9WQA3 whole entry, looked up): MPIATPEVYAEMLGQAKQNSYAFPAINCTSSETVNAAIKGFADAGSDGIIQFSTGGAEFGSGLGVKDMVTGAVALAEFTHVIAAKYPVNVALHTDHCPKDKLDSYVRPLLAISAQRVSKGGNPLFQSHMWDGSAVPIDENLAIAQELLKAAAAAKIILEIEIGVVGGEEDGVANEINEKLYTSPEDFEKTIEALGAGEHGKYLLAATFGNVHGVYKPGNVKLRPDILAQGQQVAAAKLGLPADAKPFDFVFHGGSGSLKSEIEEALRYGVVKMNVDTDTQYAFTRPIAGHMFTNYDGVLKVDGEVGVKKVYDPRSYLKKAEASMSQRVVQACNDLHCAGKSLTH
Mtb bLac sens = beta-lactam sensitization of Mtb H37Rv | AID 434955 | inhibition, % at 25 µM | M. tuberculosis H37Rv growth with meropenem, percent inhibition | 0.27% of 330,000 active; call rule not given here;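 further: growth measured after seven days incubation then overnight dye step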
RecA intein inh = inhibitors of M. tuberculosis RecA intein splicing; cell-free RecA intein splicing, fluorescence; inhibition, % (concentration not given with the values); AID 2221; 0.75% of 290,000 active; in the data active means inhibition above about 30%
GDH-TPI counter = inhibits GDH-TPI coupling enzymes, artifact for Mtb FBA screen; inhibition, % at 4.8 µM; 1.2% of 360,000 active; AID 588335; GDH-TPI coupled enzyme counterscreen, NADH absorbance; in the data active means inhibition above about 30%
Of the large screens only hits and unclear results are named; the others gave an inactive call.

COc1ccccc1CCC(=O)N(C)CC(=O)Nc1ccc(F)cc1	none
CCOC(=O)c1c(NC(=O)CSc2nc3ccccc3s2)sc(C(C)=O)c1C	GDH-TPI counter 33
Cc1c(CCC(=O)NCCCN2CCCC2=O)c(=O)oc2c(C)c(O)ccc12	FBA Mtb inh active
O=C1NC(c2ccccc2)=C(c2nc3ccccc3s2)C(c2ccccc2)N1 (centres undefined)	Mtb bLac sens inconclusive, GDH-TPI counter 34
CN(C)CCCN(C(=O)/C=C/c1cccs1)c1nc2c(F)cccc2s1	GDH-TPI counter 37 (no result: UGM FP inh, Rv3671c inh, Mtb bLac sens)
CS/C(=C\[N+](=O)[O-])Nc1ccc(OC(F)(F)F)cc1	RecA intein inh 57
CC(C)c1ccc(/C=N/NC(=O)c2nnn(-c3nonc3N)c2CSC2=NCCS2)cc1	RecA intein inh 34
COc1cc2c(cc1NCc1ccccn1)oc1ccccc12	FBA Mtb inh 29
Cc1ccccc1OCC(=O)Nc1nnc(-c2ccncc2)s1	GDH-TPI counter 33
COc1ccc(/C=C/C(=O)NCc2ccc3c(c2)OCO3)cc1OC	none
O=C1C=C(c2ccoc2)N2CCC[C@H]2C1	GDH-TPI counter 39 (no result: RecA intein inh)
C/C(=N\Nc1ccccn1)c1cccs1	none
COc1ccc(NC(=O)CN(C)CC(=O)Nc2ccc(Cl)c(S(=O)(=O)N(C)C)c2)cc1	none
C/C(=N\NC(=O)c1ccc(Cl)cc1)c1cccs1	GDH-TPI counter 41 (no result: UGM FP inh, Rv3671c inh, Mtb bLac sens)
Cc1ccc(CN(C)C[C@H]2OCc3cnnn3CCCC(=O)N([C@@H](C)CO)C[C@@H]2C)cc1	none (no result: UGM FP inh, Rv3671c inh, Mtb bLac sens, RecA intein inh)
Cc1ccc(S(=O)(=O)NCCCCCC(=O)Nc2ccccn2)cc1	none (no result: Mtb bLac sens)
N#CC1(NC(=O)COC(=O)c2ccc(Cl)nc2)CCCCC1	none
CN(C)/C=C/C(=O)c1ccc([N+](=O)[O-])c(CS(=O)(=O)c2ccccc2)c1	none
O=[N+]([O-])c1ccc(Sc2nnnn2-c2ccccc2)nc1	RecA intein inh 58 (no result: UGM FP inh, Rv3671c inh, FBA Mtb inh, Mtb bLac sens, GDH-TPI counter)
Cc1ccc(S(=O)(=O)ON2C(=O)c3ccccc3C2=O)c(C)c1	FBA Mtb inh 40 (no result: RecA intein inh)
Cc1cc(=O)oc2cc(OCC(=O)N3CC(=O)Nc4ccccc43)c(Cl)cc12	none (no result: RecA intein inh)
CCOc1ccc(N2C(=O)CC(SC(=NC)Nc3ccc(F)cc3)C2=O)cc1 (centres undefined)	none (no result: RecA intein inh)
N#CC(C#N)=Cc1c[nH]c(=O)c(C#N)c1Nc1ccccc1	FBA Mtb inh active
CC(=O)Cc1nsc(NC(=O)c2ccccc2Cl)n1	none
N#C/C(=C\C=C\c1ccccc1)C(=O)NCc1cccnc1	GDH-TPI counter 31.1
O=c1[nH]c(=S)n(Cc2ccc(F)cc2)c(O)c1C=NCCCn1ccnc1	GDH-TPI counter 31
O=C1CC(C(=O)O)S/C(=N\N=C\c2ccc(Br)cc2)N1 (centres undefined)	GDH-TPI counter 66
CC(C)c1ccc(OCC(=O)N(Cc2ccccc2)c2ccccn2)cc1	none
COc1cc(/C=N/N=C2/NC(=O)C(CC(=O)O)S2)ccc1OCc1ccc(Cl)cc1 (centres undefined)	GDH-TPI counter 51
CCOc1ccc(-c2nc(C#N)c(N3CCOCC3)o2)cc1	FBA Mtb inh 175
COc1ccccc1-c1cc(C(=O)N/N=C/c2ccc(C)s2)c2ccccc2n1	GDH-TPI counter 37
Cc1cc(C)[n+](-c2ccc(F)cc2)c2[nH]c(=O)[nH]c(=O)c12	FBA Mtb inh active
CC(=O)Nc1cc(S(=O)(=O)Nc2ccccc2)c(C)cc1C	none
COc1ccc(S(N)(=O)=O)cc1C(=O)NCC(C)(C)N1CCCCC1	none (no result: RecA intein inh)
CC1CN(c2oc(-c3cccs3)nc2C#N)CC(C)O1 (centres undefined)	FBA Mtb inh active
CCOC(=O)/C(C#N)=C1/C=CN(c2ccccc2)C=N1	GDH-TPI counter 38
O=C(O)CNS(=O)(=O)c1ccc2c(c1)C(=O)c1cc(S(=O)(=O)NCC(=O)O)ccc1-2	none (no result: Rv3671c inh)
CC(Sc1n[nH]c(N)n1)C(=O)Nc1ccccc1-c1ccccc1 (centres undefined)	none
COc1cc(NC(=O)Cn2ncc(Cl)c(Cl)c2=O)c(C)cc1[N+](=O)[O-]	RecA intein inh 53 (no result: UGM FP inh, Rv3671c inh, Mtb bLac sens)
O=C(N/N=C/c1ccc[nH]1)c1ccc(Cl)cc1	GDH-TPI counter 39
COc1cc(OC)c2cc(C(=O)N/N=C/c3cccc(OC)c3O)[nH]c2c1	GDH-TPI counter 43
COc1ccc2nc(-c3ccc(Cl)cc3)cc(C(=O)O)c2c1	FBA Mtb inh active
CC(/C=N/NC(=O)c1nnn(-c2nonc2N)c1C(C)C)=C\c1ccco1	GDH-TPI counter 37
Cc1cccc(Oc2nc3ccccn3c(=O)c2/C=C(\C#N)C(=O)NC2CCS(=O)(=O)C2)c1 (centres undefined)	none
O=C(Cc1ccc(F)cc1)c1ccc(O)cc1O	GDH-TPI counter 46
O=C(COC(=O)c1cccc(NS(=O)(=O)c2ccc(F)c(F)c2)c1)NC(=O)NC1CCCCC1	none
CC(=O)N1CCN(C2=NC(=O)/C(=C\c3cccs3)S2)CC1	none
O=C(c1cccc2c1-c1ccccc1C2)N1CCCCC1	none
CC(C)c1ccc(CN2CCC2(C)C(=O)Nc2ccc3c(c2)OCO3)cc1 (centres undefined)	none (no result: UGM FP inh, Rv3671c inh, Mtb bLac sens, RecA intein inh)
COc1ccc(/C=C(\C#N)C(=O)N2CCOCC2)cc1Br	GDH-TPI counter 37 (no result: UGM FP inh)
Cc1ccc(OCC(=O)N/N=C/C=C/c2ccco2)cc1C	GDH-TPI counter 37
Cc1cc(/C(=N/O)C(C)(C)NO)ccc1Cl	none
Cc1ccc(NS(=O)(=O)c2ccc(-c3ccc(=O)[nH]n3)o2)cc1N(C)C	none
O=C(Cn1c(=O)oc2ccccc21)N1CCCCC1	none
Cn1c(=O)c2c(nc(N/N=C/c3cccnc3)n2Cc2ccccc2)n(C)c1=O	GDH-TPI counter 31
O=C1C2C3C=CC(CC3)C2C(=O)N1/N=C/c1ccc(O)cc1 (centres undefined)	GDH-TPI counter 32
COCCn1c(SCC(=O)N2CCCC2)nnc1-c1ccoc1C	FBA Mtb inh 130
Cc1coc2c(C)c3oc(=O)c(CCC(=O)NCCCN4CCCC4=O)c(C)c3cc12	none (no result: RecA intein inh)
Cc1ccc2nc(-c3ccc(NC(=O)COC(=O)c4ccc(Br)o4)cc3)sc2c1	none (no result: RecA intein inh)
CCN(CC)C(=O)c1sc(NC(=O)c2ccc3c(c2)OCO3)c(C#N)c1C	none
CC(=O)c1ccc([N+](=O)[O-])cc1	none (no result: RecA intein inh)
Cc1ccc(NC(=O)c2cnn(-c3ccccc3)c2NC(=O)c2ccco2)cc1	FBA Mtb inh 181
Cc1ccc(S(=O)(=O)NN=Cc2c(O)ccc3ccccc23)cc1	none (no result: UGM FP inh, Rv3671c inh, Mtb bLac sens, RecA intein inh)
O=C1/C(=C\c2ccc(O)cc2)SC(=S)N1/N=C/c1ccc(O)cc1	GDH-TPI counter 38
CN(C)c1ccc(C=NC(CO)C(O)c2ccc([N+](=O)[O-])cc2)cc1 (centres undefined)	GDH-TPI counter 38
